A structure can be active in one record and inactive in another. Calls of active or inactive are those of the source. Rule for the calls: active = hit-call score of the fitted dose curve at least 0.9, where 1 is the maximum; inactive = score below 0.9.

For 17 compounds, outcome and AC50 results are on record in PubChem BioAssay (EPA / NIEHS).

The target in assay [1] is Nuclear respiratory factor 1 (Homo sapiens) (UniProt Q16656). Kind of assay: ATG_NRF1_CIS: Attagene CIS-FACTORIAL HepG2 Assay for human Nuclear Respiratory Factor 1 (NRF1) Orphan Gene (AID 2282987). Conditions: HepG2 NRF1 cis-element reporter, Attagene multiplex; actives raise or lower the signal. The gist of the method:
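Transcriptional reporter readout, one component of a 52-endpoint multiplexed HepG2 panel. Exposure 24 h; mRNA detected via RT-PCR and fluorescent capillary electrophoresis; fitting in both directions against DMSO.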

The nature of assay [2]: ATG_NFI_CIS: Attagene CIS-FACTORIAL HepG2 Assay for human Nuclear Factor I (NFI) (AID 2282989). The conditions noted are these: HepG2 cis-regulatory reporter, NFI response element transcription; actives raise or lower the signal. The gist of the method: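 Multiplexed cis-reporter system in human HepG2 cells reports native TF activity as reporter mRNA induction 24 h post-dose. Fragments labelled with 6-FAM, HpaI-digested and resolved by capillary electrophoresis; activity fitted both directions versus DMSO.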

Assay [3] has as its target Myc proto-oncogene protein (Homo sapiens) (UniProt P01106). Kind of assay: ATG_Myc_CIS: Attagene CIS-FACTORIAL HepG2 Assay for human Myelocytomatosis (Myc) Proto-Oncogene Transcription Factor (AID 2282990). The conditions noted are these: HepG2, Attagene cis-reporter transcription factor activity; actives raise or lower the signal. The gist of the method: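 Fluorescence intensity of reporter-specific cDNA fragments, separated by capillary electrophoresis, gives the signal. Transfected HepG2 cells carrying cis-promoter reporter constructs are incubated with compound for 24 h; DMSO serves as baseline.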

Assay [4] in a line: ATG_NF_kB_CIS: Attagene CIS-FACTORIAL HepG2 Assay for human Nuclear Factor Kappa B (NF-kB) (AID 2282991). Conditions: HepG2 Attagene cis-factorial NF-kB reporter mRNA; actives raise or lower the signal. The gist of the method: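 HepG2, transient multi-reporter transfection, cis promoter elements (endogenous TFs). 24 h exposure. Total RNA → RT → PCR → 6-FAM label → HpaI → CE. Gain/loss vs DMSO.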

Assay [5] in a line: ATG_NRF2_ARE_CIS: Attagene CIS-FACTORIAL HepG2 Assay for human Nuclear Factor Erythroid 2 Related Factor 2 (NFR2) response to Antioxidant Response Elements (ARE) (AID 2282992).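 For AC50: reporter mRNA level measured by RT-PCR and capillary electrophoresis fluorescence.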 The conditions noted are these: HepG2 Attagene ARE/NRF2 reporter, transcription factor activity; actives raise or lower the signal. The gist of the method:
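HepG2 cells transiently transfected with multiplexed cis-regulated reporter transcription units measure endogenous transcription factor activity. Reporter mRNA at 24 h is quantified by RT-PCR, fluorescent labelling and capillary electrophoresis, with bidirectional fitting relative to DMSO.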

Assay [6] can be described thus: ATG_Oct_MLP_CIS: Attagene CIS-FACTORIAL HepG2 Assay for human Octamer-Binding Transcription Factor (Oct) (AID 2282993). Conditions: HepG2 Attagene cis-factorial Oct reporter, mRNA; actives raise or lower the signal. Summed up: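 After 24 h compound exposure, transfected HepG2 cells were lysed for total RNA; reporter-specific cDNA was PCR-amplified, fluorescently labelled and sized by capillary electrophoresis. Bidirectional curve fitting used DMSO as baseline.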

The target of assay [7] is Cellular tumor antigen p53 (Homo sapiens) (UniProt P04637). Kind of assay: ATG_p53_CIS: Attagene CIS-FACTORIAL HepG2 Assay for human p53 Transcription Factor (AID 2282994). Conditions: HepG2 p53 cis-element reporter, Attagene mRNA; actives raise or lower the signal. Summed up:
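HepG2 cells transiently transfected with multiplexed cis-regulated reporter transcription units read endogenous TF activity. After 24 h compound exposure, reporter mRNA was quantified by RT-PCR, fluorescent labelling, HpaI digestion and capillary electrophoresis; bidirectional fits versus DMSO baseline.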

Assay [8] can be described thus: BSK_3C_TissueFactor: BioMAP Diversity Plus: 3C Assay for Tissue Factor Biomarker Activity (AID 2282997). Conditions: BioMAP 3C HUVEC, tissue factor biomarker readout; actives raise or lower the signal. Summed up:
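Human vascular primary cells (umbilical vein endothelium) received test chemical; Tissue Factor was determined by ELISA at 24 h, and both gain and loss of signal versus DMSO were fitted.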

Assay [9] can be described thus: BSK_3C_uPAR: BioMAP Diversity Plus: 3C Assay for Urokinase-type plasminogen activator receptor (uPAR) Biomarker Activity (AID 2282998). Conditions: BioMAP 3C HUVEC, uPAR biomarker ELISA; actives raise or lower the signal. Summed up: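 Values derive from bidirectional curve fitting relative to DMSO, which served as baseline of activity. uPAR was measured by ELISA in human umbilical vein endothelial primary cultures 24 h after compound addition.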
(In general: An ELISA detects its analyte on a solid surface through an enzyme-linked reagent.)

Assay [10] in a line: BSK_3C_VCAM1: BioMAP Diversity Plus: 3C Assay for Vascular cell adhesion molecule 1 (VCAM1) Biomarker Activity (AID 2282999). The conditions noted are these: BioMAP 3C HUVEC, VCAM1 ELISA, cytokine-stimulated; actives raise or lower the signal. Summed up:
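Human umbilical vein endothelial cells (3C system), biomarker read by ELISA 24 h after dosing; bidirectional fit against DMSO baseline. Cytotoxicity tracked by SRB total-protein staining in parallel cultures at biomarker time.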

Myc proto-oncogene protein (Homo sapiens), sequence (P01106 whole entry, looked up, the tested form may be a part): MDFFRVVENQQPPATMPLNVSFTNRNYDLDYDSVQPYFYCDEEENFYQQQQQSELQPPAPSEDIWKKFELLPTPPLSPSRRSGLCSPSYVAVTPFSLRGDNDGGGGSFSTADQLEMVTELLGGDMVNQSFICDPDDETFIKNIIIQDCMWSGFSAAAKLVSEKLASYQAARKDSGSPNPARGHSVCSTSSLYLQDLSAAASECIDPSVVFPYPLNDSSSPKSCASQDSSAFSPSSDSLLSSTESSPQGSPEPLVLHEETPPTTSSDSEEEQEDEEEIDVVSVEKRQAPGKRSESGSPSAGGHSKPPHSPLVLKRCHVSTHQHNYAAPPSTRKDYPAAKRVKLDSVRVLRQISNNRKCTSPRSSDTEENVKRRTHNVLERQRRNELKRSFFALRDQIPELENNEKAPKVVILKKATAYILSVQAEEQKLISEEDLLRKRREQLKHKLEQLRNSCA
Cellular tumor antigen p53 (Homo sapiens), sequence (P04637 whole entry, looked up): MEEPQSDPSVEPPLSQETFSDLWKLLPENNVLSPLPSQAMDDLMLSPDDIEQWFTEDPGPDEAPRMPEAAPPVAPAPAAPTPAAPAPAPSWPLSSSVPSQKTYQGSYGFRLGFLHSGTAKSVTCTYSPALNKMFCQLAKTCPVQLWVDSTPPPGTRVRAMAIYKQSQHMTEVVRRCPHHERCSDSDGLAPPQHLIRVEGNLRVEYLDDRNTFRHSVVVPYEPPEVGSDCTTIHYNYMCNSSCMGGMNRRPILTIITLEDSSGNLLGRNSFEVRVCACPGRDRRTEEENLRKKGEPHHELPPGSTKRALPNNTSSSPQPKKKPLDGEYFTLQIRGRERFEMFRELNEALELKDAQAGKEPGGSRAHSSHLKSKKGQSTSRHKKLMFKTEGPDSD
Nuclear respiratory factor 1 (Homo sapiens), sequence (Q16656 whole entry, looked up): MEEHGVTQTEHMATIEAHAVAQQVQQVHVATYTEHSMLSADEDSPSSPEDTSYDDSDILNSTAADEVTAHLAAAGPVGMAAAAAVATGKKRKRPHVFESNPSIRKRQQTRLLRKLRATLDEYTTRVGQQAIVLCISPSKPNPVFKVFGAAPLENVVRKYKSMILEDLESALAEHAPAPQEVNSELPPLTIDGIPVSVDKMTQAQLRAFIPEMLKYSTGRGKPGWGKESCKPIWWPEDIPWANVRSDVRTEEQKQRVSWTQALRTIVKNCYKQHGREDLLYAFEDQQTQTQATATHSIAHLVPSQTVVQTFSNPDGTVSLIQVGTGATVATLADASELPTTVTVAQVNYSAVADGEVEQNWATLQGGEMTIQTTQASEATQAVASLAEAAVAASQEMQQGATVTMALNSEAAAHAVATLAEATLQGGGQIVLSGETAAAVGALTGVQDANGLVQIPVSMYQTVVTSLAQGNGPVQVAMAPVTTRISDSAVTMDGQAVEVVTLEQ

`Nc1nc(N)nc(NC2CC2)n1`: the compound was called inactive in assay [1], in assay [2], in assay [3], in assay [4], in assay [5] and in [6]. The call in assay [7], in assay [8] and in [9] was inactive.
The term AC50 denotes the concentration at which the activity in the assay is half-maximal. Take `CCOP(=O)(NC(C)C)Oc1ccc(SC)c(C)c1` (centres undefined): the compound was called inactive in assay [1], in [2], in [3], in assay [4], in [7] and in [8]. Also, the figures for the half-maximal activity concentration (AC50) in assay [5] and in assay [6] were 5.22 µM (active) and 11.2 µM (active), respectively.
`N#CSCSC#N`: the compound was classed as inactive in assay [1], in [2], in assay [3], in assay [5], in assay [6] and in assay [7]. Also, the concentration at half-maximal activity (AC50) in assay [8] was 5.49 µM (active); in assay [9], 5.93 µM (active).
Turning to `CCC(CC)Nc1c([N+](=O)[O-])cc(C)c(C)c1[N+](=O)[O-]`, the compound was classed as inactive in assay [1], in assay [2], in assay [3], in assay [6] and in assay [8]. For the same compound, the concentration at half-maximal activity (AC50) was 14.4 µM (active) in assay [5] and 72.9 µM (active) in [7].
As for `CN(C)[C@@H]1C(=O)C(C(N)=O)=C(O)[C@@]2(O)C(=O)C3=C(O)c4c(O)cccc4[C@@](C)(O)[C@H]3[C@H](O)[C@@H]12`, the outcome in [1], in [2], in assay [3], in assay [5], in [6] and in assay [8] was inactive. For the same compound, in assay [9], the result was inactive. The half-maximal activity concentration (AC50) in assay [5] is 20.8 µM (active); in assay [6], 13.6 µM (active).
As for `CCOC(=O)CC(SP(=O)(OC)OC)C(=O)OCC` (centres undefined), the result in [1], in assay [2], in assay [3], in [4], in [6] and in [7] was inactive. Also, the result in assay [8], in assay [9] and in assay [10] was inactive. Also, the half-maximal activity concentration (AC50) in assay [5] is 21.9 µM (active).
With `CSc1nc(NC(C)C)nc(NC(C)C)n1`, the compound was classed as inactive in assay [1], in assay [2], in assay [3], in [6], in assay [7] and in assay [8]. Moreover, the AC50 in [5] is 10 µM (active).
For `CCOP(=S)(OCC)Oc1cc(C)nc(C(C)C)n1`, the compound was classed as inactive in [1], in assay [2], in [3], in [4], in assay [6] and in assay [7]. The outcome in assay [8] was inactive. In addition, the AC50 in [5] is 15.9 µM (active).
Take `CC(C1CC1)C(O)(Cn1cncn1)c1ccc(Cl)cc1` (centres undefined): the outcome in assay [1], in assay [2], in assay [3], in [4], in assay [5] and in [6] was inactive. For the same compound, the result in [7], in assay [8] and in assay [10] was inactive.
`CCC(=O)Nc1ccc(Cl)c(Cl)c1`: the outcome in assay [1], in assay [3], in assay [6], in [7] and in assay [8] was inactive. The figures for the AC50 in assay [2] and in assay [5] were 10.5 µM (active) and 30.7 µM (active), respectively.
On to `CNc1cnn(-c2cccc(C(F)(F)F)c2)c(=O)c1Cl`, for which the outcome in assay [1], in [2], in assay [3], in [4], in assay [7] and in [8] was inactive. The outcome in [10] was inactive. The AC50 in assay [5] is 17.1 µM (active); in [6], 13.7 µM (active).
Regarding `CCc1cccc(C)c1N(C(=O)CCl)C(C)COC` (centres undefined), the call in assay [1], in assay [2], in assay [3], in assay [7], in [8] and in [9] was inactive. Besides, the AC50 is 5.18 µM (active) in assay [5] and 14.2 µM (active) in assay [6].
Turning to `C#CCC1=C(C)C(OC(=O)C2C(C=C(C)C)C2(C)C)CC1=O` (centres undefined), the outcome in assay [1] and in assay [8] was inactive. The AC50 in [2] was 80 µM (active); in assay [3], 68.1 µM (active); in assay [5], 13.2 µM (active); in assay [6], 44.5 µM (active); in assay [7], 80.1 µM (active).
For `CC1(C(=O)Nc2ccc(O)c(Cl)c2Cl)CCCCC1`, the compound was called inactive in assay [1], in assay [2], in assay [3], in assay [7], in assay [8] and in assay [9]. Moreover, the AC50 in assay [5] was 8.84 µM (active); in assay [6], 22.2 µM (active).
On to `C[N+]1(C)CCCCC1`, for which the call in assay [1], in assay [2], in assay [3], in assay [4], in assay [5] and in [6] was inactive. Further, the call in assay [7] and in assay [8] was inactive.
Turning to `CCOP(=S)(Oc1cnc(C(C)(C)C)nc1)OC(C)C` (centres undefined), the outcome in assay [1], in [2], in [3] and in [7] was inactive. Also, the AC50 in [4] was 22.4 µM (active); in assay [5], 14.1 µM (active); in assay [6], 2.06 µM (active); in assay [8], 31.9 µM (active); in assay [9], 36.2 µM (active); in [10], 36.8 µM (active).
Regarding `CCCOCC(=Nc1ccc(Cl)cc1C(F)(F)F)n1ccnc1`, the call in assay [1], in [2], in assay [3], in assay [6] and in assay [7] was inactive. The AC50 in assay [5] was 7 µM (active); in [8] it was 28.8 µM (active).
